Assay results reported in PubChem BioAssay (NCATS).
Records with an inconclusive call do not appear. Where a call stands in place of a potency, no number is given. Values without a mark were called inactive. Activity calls are given as the source filed them. The call rests on the fitted dose curve; in most records, active means well fitted inhibition curve with a large enough effect; inconclusive means small, poorly fitted or top-dose-only effect; inactive means no such curve, though single readings can be large or run the other way.
Potency means the concentration at half of the fitted maximal effect.

The molecules below were run on Zika virus NS2B-NS3 protease (linked construct) (assay: Primary screen NINDS Rhodamine qHTS for Zika virus inhibitors (AID 1347160; further: nearly all actives have a fitted effect of over 55% in size)). Settings: purified NS2B-NS3 protease, Rhodamine110 substrate fluorescence; series mostly up to 57.1 µM.
In short: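 Enzyme (25 nM, linked NS2B-NS3) was preincubated 15 min with compound in 10 mM Tris-HCl pH 8.0, 0.01% Tween 20. Rhodamine110 substrate (1.5 microM) was then added and fluorescence read at start and after 15 min.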
`CC1OC(OC2C(O)COC(O[C@@H]3[C@@H](O)[C@@H](O)[C@H](OC4C(OC(=O)[C@]56CCC(C)(C)CC5C5=CCC7[C@@]8(C)C[C@H](O)[C@H](OC9OC(CO)C(O)C(O)C9O)[C@@](C)(CO)C8[C@H](O)C[C@@]7(C)[C@]5(C)CC6)OCC(O)C4O)O[C@H]3C)C2O)C(O)C(O)C1O` (stereo partly drawn) was tested, and the outcome was “inactive [at 10.7 µM]”.
For `C/C(=N\N=C(N)N)c1cc(NC(=O)CCCCCCCCC(=O)Nc2cc(/C(C)=N/N=C(N)N)cc(/C(C)=N/N=C(N)N)c2)cc(/C(C)=N/N=C(N)N)c1`, the Potency was “inactive”.
With `CC[C@H](C(=O)Nc1ccccc1N1CCCC1)c1ccccc1` the Potency was “inactive”.
For `C[C@@H](Nc1ncnc2[nH]c(-c3ccc(O)cc3)cc12)c1ccccc1`, the Potency was “inactive”.
`C=C[C@](C)(O)CC[C@H]1C(C)=CC(=O)[C@H]2C(C)(C)CCC[C@]12C` was tested, and the Potency was “inactive”.
In the case of `O=C1Cc2c([nH]c3ccc(Br)cc23)-c2ncccc2N1`, the Potency is reported as “inactive”.
`COc1cc2ncnc(Nc3cccc(I)c3)c2cc1OC` was tested, and the Potency was “inactive”.
With `O=C1C(Cc2ccc(O)cc2)N2C(=O)CCN(C(=O)NCc3ccccc3)C2CN1Cc1cccc2ccccc12` (stereo not drawn) the Potency was “inactive”.
With `CC1(C)SCCN(S(=O)(=O)c2ccc(Oc3ccncc3)cc2)[C@H]1C(=O)NO` the Potency was “inactive”.
For `Cc1c(NC(=O)c2cc3c(s2)CCCC3)cccc1-c1cn(C)c(=O)c(Nc2ccc(C3C(=O)N(C)CCN3C)cc2)n1` (stereo not drawn), the Potency was “inactive”.
With `CC1(C)CC[C@]2(C(=O)O)CC[C@]3(C)C(=CCC4[C@@]5(C)C[C@@H](O)[C@H](O)[C@@](C)(CO)C5CC[C@]43C)[C@@H]2[C@@H]1O` (stereo partly drawn) the Potency was “inactive”.
With `C[C@@H](NC(=O)[C@H](O)c1cc(F)cc(F)c1)C(=O)N[C@@H]1C(=O)N(C)c2ccccc2-c2ccccc21` the Potency was “inactive”.
In the case of `CC(=O)OC1[C@H]2[C@@H](C[C@@H](C)[C@@H]3C=CC(=O)[C@@]13C)OC(=O)[C@@H]2C` (stereo partly drawn), the Potency is reported as “inactive”.
`Clc1ccc(Nc2nc3ccccc3c3nc(C4CCCCC4)[nH]c23)cc1Cl` was tested, and the Potency was “inactive”.
In the case of `CCOC(=O)c1ccc(OCCC2CCN(c3ccc(C)nn3)CC2)cc1`, the Potency is reported as “inactive”.
`COc1cc2ncnc(Nc3ccc(F)c(Cl)c3)c2cc1O` was tested, and the Potency was “inactive”.
`CCCn1ncc(CN2CCCC(C(=O)c3cccc(OC(C)C)c3)C2)c1C` (stereo not drawn) was tested, and the Potency was “inactive”.
In the case of `CCc1ccc(-c2nc(CSCC(=O)NCCc3ccccc3)c(C)o2)cc1`, the Potency is reported as “inactive”.
For `C[C@@H]1O[C@@H](O[C@H]2[C@@H](OC(=O)[C@]34CCC(C)(C)CC3C3=CCC5[C@@]6(C)C[C@H](O)[C@H](O[C@@H]7O[C@H](CO)[C@@H](O)[C@H](O)[C@H]7O[C@@H]7OC[C@@H](O)[C@H](O)[C@H]7O)[C@@](C)(C(=O)O)C6CC[C@@]5(C)[C@]3(C)CC4)OC[C@H](O)[C@@H]2O)[C@H](O)[C@H](O)[C@H]1O[C@@H]1OC[C@@H](O)[C@H](O)[C@H]1O` (stereo partly drawn), the activity change, negative = inhibition was 21.4% [at 10.7 µM].
With `Cc1ccc(C)c(NC(=O)[C@@H]2CCCN2S(=O)(=O)c2cccc3cccnc23)c1` the Potency was “inactive”.
With `O=C([C@@H]1CCCN(c2ccc3[nH]c(C4(n5cc(Cl)cn5)CC4)nc3n2)C1)N1CCCC1` the Potency was “inactive”.
In the case of `O=C(Nc1cccc(C(F)(F)F)c1)Nc1ccc(Br)cc1-c1nn[nH]n1`, the Potency is reported as 17.8 µM (active).
For `C=C1CCN([C@H](C)[C@](O)(Cn2cncn2)c2ccc(F)cc2F)CC1`, the Potency was “inactive”.
In the case of `C/C=C(/C)C(=O)O[C@@H]1C[C@@H](OC(=O)CC(C)C)C2(C)C3C(=O)C=C(C)C2C3C1(C)C` (stereo partly drawn), the Potency is reported as “inactive”.
`C=C1C(=O)O[C@@H]2/C=C(\CO)CC/C=C(/C=O)C[C@H](O)[C@@H]12` was tested, and the Potency was “inactive”.
In the case of `CCOc1ccc(S(=O)(=O)N2CCCCCC2)c2ccccc12`, the Potency is reported as “inactive”.
In the case of `c1cc(-c2cnn3cc(-c4ccc(N5CCNCC5)cc4)cnc23)c2cccnc2c1`, the Potency is reported as “inactive”.
`O=C(Nc1ccccc1Br)NC1CCN(c2ccc(C(F)(F)F)cn2)C1` (stereo not drawn) was tested, and the Potency was “inactive”.
`CCC(C)/C=C(C)/C=C/C1=CC2=C(Cl)C(=O)C(C)(OC(C)=O)C(=O)C2(O)C(OC)O1` (stereo not drawn) was tested, and the Potency was 11.2 µM (active).
`O=C(NCc1ccccc1)c1ccc2c(=O)n(-c3cccc(C(F)(F)F)c3)c(=S)[nH]c2c1` was tested, and the Potency was “inactive”.
In the case of `CN(C)C(=O)COC(=O)c1cc(-c2ccc(C3CCNCC3)cc2)c2ccc(-c3ccc(C(F)(F)F)cc3)cc2c1`, the Potency is reported as “inactive”.
With `CNCCC(c1cccs1)c1ccc(O)c2ccccc12` (stereo not drawn) the Potency was “inactive”.
`O=C1c2ccc(Nc3ccc(F)cc3F)cc2CCc2ccc(OCC(O)CO)cc21` (stereo not drawn) was tested, and the Potency was “inactive”.
